Reference: publication PMC7862700, “An all-to-all approach to the identification of sequence-specific readers for epigenetic DNA modifications on cytosine”

Tests used:
Assay in all cases: DAPPL (digital affinity profiling via proximity ligation, sequencing); 10 mM Tris-HCl pH 7.5, 50 mM NaCl, 1 mM DTT, 4% glycerol, room temperature, 30 min; GST-TFs on glutathione beads, 16-mer random dsDNA library, 0.1% formaldehyde crosslink after washing; high values mean tight binding
Conditions in all cases: protein: recombinant; tags: N-terminal GST; dsDNA, one strand shown
[1] = biological target: T1, FEV (Homo sapiens, UniProt Q99581 1-238)
T1 sequence: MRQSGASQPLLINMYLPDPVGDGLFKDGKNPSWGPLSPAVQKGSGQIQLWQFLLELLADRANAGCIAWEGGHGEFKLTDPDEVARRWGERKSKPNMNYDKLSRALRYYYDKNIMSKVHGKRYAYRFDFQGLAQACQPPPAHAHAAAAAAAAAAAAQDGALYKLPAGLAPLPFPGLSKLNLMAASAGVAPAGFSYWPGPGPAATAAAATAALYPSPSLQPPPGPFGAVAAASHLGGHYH
In short: (§1)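 Binding signal is each hexamer's read frequency for a factor divided by its frequency in the tag-only sample. The factors were GST-fused human transcription factors from yeast, captured on glutathione beads, DNA-barcoded and pooled with that sample. Pools were incubated with 200 nmole of a random double-stranded 16-mer DNA library in Tris/NaCl/DTT/glycerol buffer at room temperature for 30 min, then washed, crosslinked with 0.1% formaldehyde, proximity-ligated with BsaI/T4 ligase (1 h, 37 °C), PCR-amplified and sequenced on an Illumina NextSeq500.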

[2] = biological target: ETV5 (Homo sapiens, UniProt P41161 1-510)
In short: as §1

[3] = biological target: T2, SPIC (Homo sapiens, UniProt Q8N5J4 1-248)
T2 sequence: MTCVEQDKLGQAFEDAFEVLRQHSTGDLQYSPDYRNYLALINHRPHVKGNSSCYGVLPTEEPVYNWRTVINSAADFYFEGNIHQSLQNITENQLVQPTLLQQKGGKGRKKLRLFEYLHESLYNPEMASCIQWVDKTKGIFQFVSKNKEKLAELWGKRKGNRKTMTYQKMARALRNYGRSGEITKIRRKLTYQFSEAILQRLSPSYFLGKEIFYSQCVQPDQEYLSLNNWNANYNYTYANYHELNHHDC
In short: as §1

[4] = biological target: ELF4 (Homo sapiens, UniProt Q99607 1-663)
In short: as §1

[5] = biological target: T3, ELK4 (Homo sapiens, UniProt P28324-2 1-405)
T3 sequence: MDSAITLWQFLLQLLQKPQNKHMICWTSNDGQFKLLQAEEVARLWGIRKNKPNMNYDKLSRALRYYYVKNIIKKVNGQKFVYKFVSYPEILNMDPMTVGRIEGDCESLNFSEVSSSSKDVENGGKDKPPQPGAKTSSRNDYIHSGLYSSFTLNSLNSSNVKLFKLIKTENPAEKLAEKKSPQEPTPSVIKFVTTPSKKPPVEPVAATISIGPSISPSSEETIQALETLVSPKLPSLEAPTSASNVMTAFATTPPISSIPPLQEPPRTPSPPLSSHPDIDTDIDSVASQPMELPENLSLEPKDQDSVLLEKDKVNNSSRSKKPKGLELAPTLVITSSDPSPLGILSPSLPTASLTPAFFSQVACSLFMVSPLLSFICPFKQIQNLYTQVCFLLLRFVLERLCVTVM
In short: as §1

[6] = biological target: T4, ETV2 (Homo sapiens, UniProt O00321 1-342)
T4 sequence: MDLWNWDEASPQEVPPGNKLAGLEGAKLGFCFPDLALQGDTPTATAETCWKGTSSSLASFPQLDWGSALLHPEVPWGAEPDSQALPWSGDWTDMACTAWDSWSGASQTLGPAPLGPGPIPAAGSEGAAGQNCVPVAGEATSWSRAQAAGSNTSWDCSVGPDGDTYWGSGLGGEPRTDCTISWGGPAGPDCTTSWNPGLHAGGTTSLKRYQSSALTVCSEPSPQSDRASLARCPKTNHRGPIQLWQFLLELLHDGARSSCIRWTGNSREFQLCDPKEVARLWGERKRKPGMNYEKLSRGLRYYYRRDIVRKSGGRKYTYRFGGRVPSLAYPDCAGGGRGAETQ
In short: as §1

[7] = biological target: T5, ELF3 (Homo sapiens, UniProt P78545 1-371)
T5 sequence: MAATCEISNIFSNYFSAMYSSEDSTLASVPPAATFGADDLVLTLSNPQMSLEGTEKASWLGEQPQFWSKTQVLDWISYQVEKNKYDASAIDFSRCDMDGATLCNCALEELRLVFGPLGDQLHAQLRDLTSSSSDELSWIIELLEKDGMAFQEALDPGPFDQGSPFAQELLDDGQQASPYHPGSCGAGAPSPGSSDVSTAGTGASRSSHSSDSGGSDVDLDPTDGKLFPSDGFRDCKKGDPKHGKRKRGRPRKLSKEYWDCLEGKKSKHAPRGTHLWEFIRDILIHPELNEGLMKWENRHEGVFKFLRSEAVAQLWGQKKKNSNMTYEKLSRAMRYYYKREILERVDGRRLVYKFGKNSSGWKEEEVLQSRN
In short: as §1

[8] = biological target: CRX (Homo sapiens, UniProt O43186 1-299)
In short: as §1

[9] = biological target: ETV1 (Homo sapiens, UniProt P50549 1-477)
In short: as §1

[10] = biological target: T6, ERF (Homo sapiens, UniProt P50548 1-548)
T6 sequence: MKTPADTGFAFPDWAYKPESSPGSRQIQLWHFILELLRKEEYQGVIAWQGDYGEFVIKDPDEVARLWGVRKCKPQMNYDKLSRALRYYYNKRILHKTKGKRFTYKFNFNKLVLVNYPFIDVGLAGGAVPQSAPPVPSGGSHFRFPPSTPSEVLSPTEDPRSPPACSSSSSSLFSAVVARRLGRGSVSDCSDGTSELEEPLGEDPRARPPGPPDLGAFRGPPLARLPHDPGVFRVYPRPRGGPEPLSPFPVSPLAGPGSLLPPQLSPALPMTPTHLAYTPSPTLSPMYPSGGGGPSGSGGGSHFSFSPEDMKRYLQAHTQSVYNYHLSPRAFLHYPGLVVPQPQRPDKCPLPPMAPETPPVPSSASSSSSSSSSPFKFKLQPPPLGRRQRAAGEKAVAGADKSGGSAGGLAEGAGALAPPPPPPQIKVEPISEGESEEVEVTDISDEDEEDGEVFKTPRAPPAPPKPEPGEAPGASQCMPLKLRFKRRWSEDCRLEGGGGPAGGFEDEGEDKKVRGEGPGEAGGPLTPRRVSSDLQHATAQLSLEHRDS
In short: as §1

[11] = biological target: T7, ETV3L (Homo sapiens, UniProt Q6ZN32 1-361)
T7 sequence: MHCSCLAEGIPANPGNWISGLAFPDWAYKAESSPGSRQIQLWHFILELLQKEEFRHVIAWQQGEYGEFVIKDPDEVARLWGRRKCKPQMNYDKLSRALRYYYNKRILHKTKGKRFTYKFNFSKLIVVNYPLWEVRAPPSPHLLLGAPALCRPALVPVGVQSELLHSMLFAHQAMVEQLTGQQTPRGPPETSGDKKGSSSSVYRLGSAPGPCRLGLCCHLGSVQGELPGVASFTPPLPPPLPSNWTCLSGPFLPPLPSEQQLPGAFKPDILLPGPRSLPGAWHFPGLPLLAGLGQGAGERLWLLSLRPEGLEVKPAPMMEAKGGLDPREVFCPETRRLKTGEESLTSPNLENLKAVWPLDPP
In short: as §1

[12] = biological target: T8, ETS2 (Homo sapiens, UniProt P15036 1-469)
T8 sequence: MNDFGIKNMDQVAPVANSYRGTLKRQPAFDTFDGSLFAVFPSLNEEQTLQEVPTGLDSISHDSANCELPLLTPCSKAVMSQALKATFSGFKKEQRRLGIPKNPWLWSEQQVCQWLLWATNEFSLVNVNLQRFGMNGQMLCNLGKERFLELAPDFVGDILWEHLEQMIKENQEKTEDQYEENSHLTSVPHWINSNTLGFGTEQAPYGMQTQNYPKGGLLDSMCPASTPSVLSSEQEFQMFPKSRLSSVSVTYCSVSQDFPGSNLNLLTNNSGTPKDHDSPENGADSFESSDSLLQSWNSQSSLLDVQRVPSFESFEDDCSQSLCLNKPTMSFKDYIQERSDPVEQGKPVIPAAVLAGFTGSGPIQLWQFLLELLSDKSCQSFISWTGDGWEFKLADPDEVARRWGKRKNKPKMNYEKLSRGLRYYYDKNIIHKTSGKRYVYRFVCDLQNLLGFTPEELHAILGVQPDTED
In short: as §1

[13] = biological target: T9, SPDEF (Homo sapiens, UniProt O95238 1-335)
T9 sequence: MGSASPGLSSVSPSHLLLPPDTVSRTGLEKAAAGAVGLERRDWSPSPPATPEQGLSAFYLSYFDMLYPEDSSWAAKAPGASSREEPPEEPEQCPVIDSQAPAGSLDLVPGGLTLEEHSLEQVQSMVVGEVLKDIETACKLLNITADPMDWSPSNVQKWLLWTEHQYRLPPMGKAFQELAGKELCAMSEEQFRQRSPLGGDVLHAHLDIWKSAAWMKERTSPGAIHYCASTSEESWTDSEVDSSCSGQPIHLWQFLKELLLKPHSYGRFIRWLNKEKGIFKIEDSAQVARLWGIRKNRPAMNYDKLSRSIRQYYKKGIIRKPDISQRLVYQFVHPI
In short: as §1

[14] = biological target: T10, ETV7 (Homo sapiens, UniProt Q9Y603 1-341)
T10 sequence: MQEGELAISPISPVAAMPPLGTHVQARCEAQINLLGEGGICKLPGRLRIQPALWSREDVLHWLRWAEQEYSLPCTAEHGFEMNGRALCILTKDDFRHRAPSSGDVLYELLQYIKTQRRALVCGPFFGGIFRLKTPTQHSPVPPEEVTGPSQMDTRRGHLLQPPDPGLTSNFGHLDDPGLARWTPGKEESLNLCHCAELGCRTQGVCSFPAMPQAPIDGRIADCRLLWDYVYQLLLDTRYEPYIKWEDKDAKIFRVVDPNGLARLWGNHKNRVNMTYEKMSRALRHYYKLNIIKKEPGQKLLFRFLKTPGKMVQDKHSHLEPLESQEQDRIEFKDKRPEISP
In short: as §1

[15] = biological target: T11, ELF5 (Homo sapiens, UniProt Q9UKW6-2 1-255)
T11 sequence: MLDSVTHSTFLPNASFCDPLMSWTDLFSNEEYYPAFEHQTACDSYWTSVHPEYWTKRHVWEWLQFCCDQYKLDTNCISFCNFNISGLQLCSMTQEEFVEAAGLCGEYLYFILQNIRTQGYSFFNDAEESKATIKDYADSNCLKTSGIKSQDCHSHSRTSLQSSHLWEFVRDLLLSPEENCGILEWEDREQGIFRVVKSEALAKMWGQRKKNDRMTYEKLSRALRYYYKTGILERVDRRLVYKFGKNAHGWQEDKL
In short: as §1

[16] = biological target: T12, ETV3 (Homo sapiens, UniProt P41162-2 1-143)
T12 sequence: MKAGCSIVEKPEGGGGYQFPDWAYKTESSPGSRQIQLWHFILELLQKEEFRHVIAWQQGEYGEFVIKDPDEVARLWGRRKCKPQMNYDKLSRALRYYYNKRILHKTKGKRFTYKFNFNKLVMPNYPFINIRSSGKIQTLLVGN
In short: as §1

[17] = biological target: ETV6 (Homo sapiens, UniProt P41212 1-452)
In short: as §1

Chain of ETV1 (P50549 whole entry): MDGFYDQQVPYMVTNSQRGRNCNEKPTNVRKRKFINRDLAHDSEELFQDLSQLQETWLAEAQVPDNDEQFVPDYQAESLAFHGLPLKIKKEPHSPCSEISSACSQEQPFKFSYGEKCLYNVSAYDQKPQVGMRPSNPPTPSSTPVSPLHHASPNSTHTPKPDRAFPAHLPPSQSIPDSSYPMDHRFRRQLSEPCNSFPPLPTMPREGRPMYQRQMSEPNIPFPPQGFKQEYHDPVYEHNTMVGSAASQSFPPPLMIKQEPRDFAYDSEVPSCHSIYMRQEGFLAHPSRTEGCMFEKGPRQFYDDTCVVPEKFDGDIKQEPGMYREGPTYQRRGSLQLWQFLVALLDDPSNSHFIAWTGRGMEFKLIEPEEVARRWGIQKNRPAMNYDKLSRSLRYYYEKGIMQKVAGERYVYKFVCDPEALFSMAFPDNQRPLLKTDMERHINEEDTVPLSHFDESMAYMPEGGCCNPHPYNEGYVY
Chain of ETV5 (P41161 whole entry): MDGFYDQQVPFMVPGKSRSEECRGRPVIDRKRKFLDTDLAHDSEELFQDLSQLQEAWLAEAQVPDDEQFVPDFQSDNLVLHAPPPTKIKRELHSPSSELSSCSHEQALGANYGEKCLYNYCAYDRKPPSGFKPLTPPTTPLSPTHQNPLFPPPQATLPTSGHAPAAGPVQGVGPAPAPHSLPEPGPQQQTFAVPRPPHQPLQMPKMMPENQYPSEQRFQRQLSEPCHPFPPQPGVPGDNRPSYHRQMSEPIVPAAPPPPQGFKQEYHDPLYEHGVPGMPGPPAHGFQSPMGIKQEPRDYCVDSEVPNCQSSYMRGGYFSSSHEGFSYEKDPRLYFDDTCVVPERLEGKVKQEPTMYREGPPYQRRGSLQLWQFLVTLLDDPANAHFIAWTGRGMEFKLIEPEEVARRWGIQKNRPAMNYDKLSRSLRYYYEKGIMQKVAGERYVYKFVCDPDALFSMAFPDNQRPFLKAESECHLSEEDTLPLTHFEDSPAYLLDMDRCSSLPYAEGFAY
Chain of ETV6 (P41212 whole entry): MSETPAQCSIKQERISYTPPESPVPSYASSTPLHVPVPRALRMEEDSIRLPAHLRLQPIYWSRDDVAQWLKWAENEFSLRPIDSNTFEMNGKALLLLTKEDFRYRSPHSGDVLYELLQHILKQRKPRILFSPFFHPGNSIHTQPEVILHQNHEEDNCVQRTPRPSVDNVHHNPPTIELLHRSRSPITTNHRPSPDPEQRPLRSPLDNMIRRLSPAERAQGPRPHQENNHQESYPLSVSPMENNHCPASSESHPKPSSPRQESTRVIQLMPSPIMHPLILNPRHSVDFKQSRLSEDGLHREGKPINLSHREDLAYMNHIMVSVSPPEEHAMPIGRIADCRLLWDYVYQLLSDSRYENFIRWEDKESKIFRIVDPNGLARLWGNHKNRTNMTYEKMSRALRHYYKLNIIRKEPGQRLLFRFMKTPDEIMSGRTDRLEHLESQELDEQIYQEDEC
Chain of ELF4 (Q99607 whole entry): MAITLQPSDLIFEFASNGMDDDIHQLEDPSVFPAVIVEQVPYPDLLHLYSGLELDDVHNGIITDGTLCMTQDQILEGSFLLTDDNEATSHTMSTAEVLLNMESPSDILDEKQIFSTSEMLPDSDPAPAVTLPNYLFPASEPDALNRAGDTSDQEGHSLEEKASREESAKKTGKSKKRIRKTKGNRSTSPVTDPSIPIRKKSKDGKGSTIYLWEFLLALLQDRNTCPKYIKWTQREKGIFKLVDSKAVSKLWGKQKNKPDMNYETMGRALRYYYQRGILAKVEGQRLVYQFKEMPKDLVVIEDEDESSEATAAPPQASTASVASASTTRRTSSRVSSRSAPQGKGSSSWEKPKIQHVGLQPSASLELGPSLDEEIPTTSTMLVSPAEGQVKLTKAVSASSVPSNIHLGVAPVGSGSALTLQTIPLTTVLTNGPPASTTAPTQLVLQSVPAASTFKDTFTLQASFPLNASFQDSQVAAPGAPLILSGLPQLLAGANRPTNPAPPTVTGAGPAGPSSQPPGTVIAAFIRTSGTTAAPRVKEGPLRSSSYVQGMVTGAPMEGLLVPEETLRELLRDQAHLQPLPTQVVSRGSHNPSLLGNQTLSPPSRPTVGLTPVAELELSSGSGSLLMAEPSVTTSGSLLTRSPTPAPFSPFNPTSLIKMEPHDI
Chain of CRX (O43186 whole entry): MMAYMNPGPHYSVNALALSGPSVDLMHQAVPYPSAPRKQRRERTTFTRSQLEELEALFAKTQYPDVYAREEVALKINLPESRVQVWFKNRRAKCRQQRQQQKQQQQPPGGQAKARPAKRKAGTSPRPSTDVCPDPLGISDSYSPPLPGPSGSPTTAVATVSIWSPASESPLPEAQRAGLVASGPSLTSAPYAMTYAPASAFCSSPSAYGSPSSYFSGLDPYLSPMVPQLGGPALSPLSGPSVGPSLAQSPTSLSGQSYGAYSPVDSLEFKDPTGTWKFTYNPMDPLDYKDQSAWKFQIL

Question: Which results are given for TGATGT?
Answer: binding signal [1]: 1.26 fold enrichment (6-mer frequency, TF over GST control); binding signal [2]: 1.22 fold enrichment (6-mer frequency, TF over GST control); binding signal [3]: 1.11 fold enrichment (6-mer frequency, TF over GST control); binding signal [4]: 1.32 fold enrichment (6-mer frequency, TF over GST control); binding signal [5]: 1.31 fold enrichment (6-mer frequency, TF over GST control); binding signal [6]: 1.26 fold enrichment (6-mer frequency, TF over GST control); binding signal [7]: 1.21 fold enrichment (6-mer frequency, TF over GST control); binding signal [8]: 1.05 fold enrichment (6-mer frequency, TF over GST control); binding signal [9]: 1.26 fold enrichment (6-mer frequency, TF over GST control); binding signal [10]: 1.16 fold enrichment (6-mer frequency, TF over GST control); binding signal [11]: 1.21 fold enrichment (6-mer frequency, TF over GST control); binding signal [12]: 1.29 fold enrichment (6-mer frequency, TF over GST control); binding signal [13]: 1.26 fold enrichment (6-mer frequency, TF over GST control); binding signal [14]: 1.18 fold enrichment (6-mer frequency, TF over GST control); binding signal [15]: 1.23 fold enrichment (6-mer frequency, TF over GST control); binding signal [16]: 1.15 fold enrichment (6-mer frequency, TF over GST control); binding signal [17]: 1.22 fold enrichment (6-mer frequency, TF over GST control)
